Results from PubChem BioAssay (EPA / NIEHS).
Results filed as inconclusive are left out. The source made the active and inactive calls. Rule for the calls, unless noted: active = hit-call score of the fitted dose curve at least 0.9, where 1 is the maximum; inconclusive = response in the unintended direction; inactive = score below 0.9.

Target: Hepatocyte nuclear factor 4-alpha (Homo sapiens) (UniProt P41235)
Sequence (P41235 whole entry, looked up): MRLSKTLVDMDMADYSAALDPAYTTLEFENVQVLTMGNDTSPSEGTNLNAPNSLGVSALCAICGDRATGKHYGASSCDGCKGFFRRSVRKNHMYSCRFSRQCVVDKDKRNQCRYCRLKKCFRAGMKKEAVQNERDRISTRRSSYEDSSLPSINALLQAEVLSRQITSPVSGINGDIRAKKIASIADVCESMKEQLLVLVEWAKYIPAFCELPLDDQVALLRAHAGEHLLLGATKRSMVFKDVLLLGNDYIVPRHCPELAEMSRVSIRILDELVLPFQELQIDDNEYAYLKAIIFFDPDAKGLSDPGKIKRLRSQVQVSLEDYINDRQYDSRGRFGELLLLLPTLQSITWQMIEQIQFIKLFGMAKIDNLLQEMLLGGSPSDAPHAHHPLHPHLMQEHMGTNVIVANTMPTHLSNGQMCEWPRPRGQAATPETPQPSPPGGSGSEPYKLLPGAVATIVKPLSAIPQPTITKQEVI
Test: ATG_HNF4a_TRANS: Attagene TRANS-FACTORIAL HepG2 Assay for human Hepatocyte Nuclear Factor 4 alpha (HNF4a) (AID 2282982)
Details: HepG2 HNF4a transactivation reporter, mRNA readout
Procedure, shortened: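 Activity of an exogenous HNF4a–Gal4 fusion scored as induced GAL4-UAS reporter transcripts after 24 h chemical exposure of transfected human HepG2 cells. Read-out via RT-PCR with 6-FAM labelling and capillary electrophoresis; rise over DMSO baseline.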
In the case of `N#Cc1c(-c2ccc(Cl)cc2)[nH]c(C(F)(F)F)c1Br`, the outcome is reported as “inactive”.
For `Cc1ccc2c(c1N)C(=O)c1ccccc1C2=O`, the outcome was “inactive”.
In the case of `OCC(F)(F)OC(F)(F)C(F)(F)OC(F)(F)C(F)(F)OC(F)(F)F`, the outcome is reported as “inactive”.
In the case of `CCN(CC)c1ccccc1`, the outcome is reported as “inactive”.
With `Cc1cccc(N)c1` the outcome was “inactive”.
In the case of `CCC1(c2ccccc2)C(=O)N=C(O)NC1=O` (configuration not stated), the outcome is reported as “inactive”.
For `O=C(O)CF`, the outcome was “inactive”.
For `C=CC(=O)OCC(F)(F)C(F)F`, the outcome was “inactive”.
With `O=S(=O)(c1ccc(O)cc1)c1ccc(O)cc1` the outcome was “inactive”.
With `c1cc2c3c(cccc3c1)CC2` the outcome was “inactive”.
In the case of `OCC1CO1` (configuration not stated), the outcome is reported as “inactive”.
With `O=C(O)C1C(C(=O)O)C2(Cl)C(Cl)=C(Cl)C1(Cl)C2(Cl)Cl` (configuration not stated) the outcome was “inactive”.
In the case of `CC(O)C#N` (configuration not stated), the outcome is reported as “inactive”.
With `CCNc1nc(Cl)nc(NC(C)(C)C)n1` the outcome was “inactive”.
For `CCOC(=O)c1ccccc1C(=O)OCC`, the outcome was “inactive”.
In the case of `Cc1ccc([N+](=O)[O-])cc1C`, the outcome is reported as “inactive”.
For `c1ccc2c(c1)Nc1ccccc1S2`, the outcome was “inactive”.
For `Cc1ccc(C(=O)Cl)cc1`, the outcome was “inactive”.
In the case of `CC1=C(C(=O)Nc2ccccc2)S(=O)(=O)CCO1`, the outcome is reported as “inactive”.

Tested on: not listed separately
Test: ATG_M_06_TRANS: Attagene TRANS-FACTORIAL HepG2 Assay for M06 Transcription Factor (Internal Marker) (AID 2282983);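 for AC50: potency for rise in reporter mRNA above DMSO baseline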;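 for outcome: reporter transcript level by RT-PCR then capillary electrophoresis fluorescence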
Details: HepG2 Attagene TRANS M06 internal marker reporter
Procedure, shortened: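 Background control endpoint: reporter mRNA from transiently transfected HepG2 after 24 h dosing, detected by RT-PCR with capillary electrophoresis fluorescence. Analysed for gain versus DMSO.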
For `OCC(F)(F)OC(F)(F)C(F)(F)OC(F)(F)C(F)(F)OC(F)(F)F`, the outcome was “inactive”.
For `Cc1cccc(N)c1`, the outcome was “inactive”.
With `CCC1(c2ccccc2)C(=O)N=C(O)NC1=O` (configuration not stated) the outcome was “inactive”.
In the case of `O=C(O)CF`, the outcome is reported as “inactive”.
With `O=[N+]([O-])c1ccccc1` the outcome was “inactive”.
For `CC(C)(C)c1ccc(O)cc1`, the outcome was “inactive”.
For `CC(C)CBr`, the outcome was “inactive”.
For `CCCCC(CC)COC(=O)c1c(Br)c(Br)c(Br)c(Br)c1C(=O)OCC(CC)CCCC` (configuration not stated), the outcome was “inactive”.
For `C=CC(=O)OCC(F)(F)C(F)F`, the outcome was “inactive”.
In the case of `O=[N+]([O-])c1ccc(Cl)c(Cl)c1`, the outcome is reported as “inactive”.
With `O=[N+]([O-])c1cc(Cl)ccc1Cl` the outcome was “inactive”.
For `O=S(=O)(c1ccc(O)cc1)c1ccc(O)cc1`, the outcome was “inactive”.
For `CCOC(=O)c1ccccc1N`, the outcome was “inactive”.
For `O=C(O)C(Cl)Cl`, the outcome was “inactive”.
For `Cc1ccc(N)cc1N`, the outcome was “inactive”.
In the case of `OCC(F)(F)OC(F)(F)C(F)(F)OC(F)(F)CO`, the outcome is reported as “inactive”.
In the case of `Nc1ccc(Cl)cc1`, the outcome is reported as “inactive”.
For `OCC1CO1` (configuration not stated), the outcome was “inactive”.
In the case of `Cn1[nH]nnc1=S`, the outcome is reported as “inactive”.
With `O=C(O)C1C(C(=O)O)C2(Cl)C(Cl)=C(Cl)C1(Cl)C2(Cl)Cl` (configuration not stated) the outcome was “inactive”.
For `CC(O)C#N` (configuration not stated), the outcome was “inactive”.
In the case of `Oc1ccc(I)cc1`, the outcome is reported as “inactive”.
For `CCNc1nc(Cl)nc(NC(C)(C)C)n1`, the outcome was “inactive”.
For `CCOC(=O)c1ccccc1C(=O)OCC`, the outcome was “inactive”.
In the case of `Cc1ccc([N+](=O)[O-])cc1C`, the outcome is reported as “inactive”.
In the case of `c1ccc2c(c1)Nc1ccccc1S2`, the outcome is reported as “inactive”.
In the case of `Cc1ccc(C(=O)Cl)cc1`, the outcome is reported as “inactive”.
For `COP(=O)(O)OC`, the outcome was “inactive”.
For `CC(Cl)CN(C)C` (configuration not stated), the outcome was “inactive”.
For `CCOS(=O)(=O)OCC`, the outcome was “inactive”.
For `CC1=C(C(=O)Nc2ccccc2)S(=O)(=O)CCO1`, the outcome was “inactive”.
In the case of `O=P1(N(CCCl)CCCl)NCCCO1` (configuration not stated), the outcome is reported as “inactive”.
In the case of `Cc1c([N+](=O)[O-])cc2c(c1[N+](=O)[O-])C(C)(C)CC2(C)C`, the outcome is reported as “inactive”.
In the case of `Cc1cc(C)c(C(=O)P(=O)(c2ccccc2)c2ccccc2)c(C)c1`, the AC50 is reported as 173 µM (active).

Tested on: not listed separately
Test: ATG_M_32_TRANS: Attagene TRANS-FACTORIAL HepG2 Assay for M32 Transcription Factor (Internal Marker) (AID 2282984);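 note: transcript level of a background control reporter unit measured by RT-PCR and capillary electrophoresis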
Details: HepG2 Attagene TRANS M32 internal marker reporter
Procedure, shortened: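 Internal background reporter in transfected HepG2: after 24 h chemical exposure, RNA reverse-transcribed, reporter cDNA amplified, fluorescently labelled and HpaI-cut, then sized by capillary electrophoresis. Gain of signal fitted against DMSO control.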
In the case of `Cc1ccc2c(c1N)C(=O)c1ccccc1C2=O`, the outcome is reported as “inactive”.
With `OCC(F)(F)OC(F)(F)C(F)(F)OC(F)(F)C(F)(F)OC(F)(F)F` the outcome was “inactive”.
For `Cc1cccc(N)c1`, the outcome was “inactive”.
For `O=C(O)CF`, the outcome was “inactive”.
For `CC(C)(C)c1ccc(O)cc1`, the outcome was “inactive”.
In the case of `CC(C)CBr`, the outcome is reported as “inactive”.
In the case of `C=CC(=O)OCC(F)(F)C(F)F`, the outcome is reported as “inactive”.
For `O=[N+]([O-])c1cc(Cl)ccc1Cl`, the outcome was “inactive”.
For `O=S(=O)(c1ccc(O)cc1)c1ccc(O)cc1`, the outcome was “inactive”.
For `CCOC(=O)c1ccccc1N`, the outcome was “inactive”.
For `OCC(F)(F)OC(F)(F)C(F)(F)OC(F)(F)CO`, the outcome was “inactive”.
For `Nc1ccc(Cl)cc1`, the outcome was “inactive”.
With `c1cc2c3c(cccc3c1)CC2` the outcome was “inactive”.
With `OCC1CO1` (configuration not stated) the outcome was “inactive”.
For `Cn1[nH]nnc1=S`, the outcome was “inactive”.
With `O=C(O)C1C(C(=O)O)C2(Cl)C(Cl)=C(Cl)C1(Cl)C2(Cl)Cl` (configuration not stated) the outcome was “inactive”.
With `Oc1ccc(I)cc1` the outcome was “inactive”.
With `CCNc1nc(Cl)nc(NC(C)(C)C)n1` the outcome was “inactive”.
For `Cc1ccc([N+](=O)[O-])cc1C`, the outcome was “inactive”.
In the case of `c1ccc2c(c1)Nc1ccccc1S2`, the outcome is reported as “inactive”.
In the case of `Cc1ccc(C(=O)Cl)cc1`, the outcome is reported as “inactive”.
With `CC(Cl)CN(C)C` (configuration not stated) the outcome was “inactive”.
With `CCOS(=O)(=O)OCC` the outcome was “inactive”.
With `O=P1(N(CCCl)CCCl)NCCCO1` (configuration not stated) the outcome was “inactive”.

Target: Nuclear receptor subfamily 4 group A member 2 (Homo sapiens) (UniProt P43354)
Sequence (P43354 whole entry, looked up): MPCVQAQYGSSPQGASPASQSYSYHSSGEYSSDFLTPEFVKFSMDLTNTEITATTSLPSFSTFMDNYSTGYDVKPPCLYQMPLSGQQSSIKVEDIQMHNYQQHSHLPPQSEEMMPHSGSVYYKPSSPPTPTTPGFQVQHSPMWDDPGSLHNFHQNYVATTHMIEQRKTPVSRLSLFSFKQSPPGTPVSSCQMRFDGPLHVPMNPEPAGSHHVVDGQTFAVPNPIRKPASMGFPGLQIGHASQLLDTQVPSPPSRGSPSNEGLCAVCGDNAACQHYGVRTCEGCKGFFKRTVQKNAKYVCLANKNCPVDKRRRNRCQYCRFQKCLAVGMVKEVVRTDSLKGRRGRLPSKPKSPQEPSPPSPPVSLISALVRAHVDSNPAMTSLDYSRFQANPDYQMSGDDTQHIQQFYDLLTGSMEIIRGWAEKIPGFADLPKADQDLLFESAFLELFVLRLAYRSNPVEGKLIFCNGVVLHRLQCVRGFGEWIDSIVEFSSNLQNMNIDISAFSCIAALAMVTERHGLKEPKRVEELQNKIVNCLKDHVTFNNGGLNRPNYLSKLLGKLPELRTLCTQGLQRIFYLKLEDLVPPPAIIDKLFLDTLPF
Test: ATG_NURR1_TRANS: Attagene TRANS-FACTORIAL HepG2 Assay for human Nuclear Receptor Related Protein 1 (NURR1) (AID 2282985)
Details: HepG2 Attagene TRANS reporter, mRNA readout
Procedure, shortened: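 Reporter transcript induction, measured by RT-PCR with fluorescent labelling, HpaI digestion and capillary electrophoresis, after 24 hr dosing of human HepG2 cells transiently expressing an exogenous NR-Gal4 fusion with GAL4-UAS-driven reporters; DMSO as baseline.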
With `Cc1ccc2c(c1N)C(=O)c1ccccc1C2=O` the outcome was “inactive”.
In the case of `OCC(F)(F)OC(F)(F)C(F)(F)OC(F)(F)C(F)(F)OC(F)(F)F`, the outcome is reported as “inactive”.
In the case of `O=C(O)CF`, the outcome is reported as “inactive”.
With `Cc1ccc(N)cc1N` the outcome was “inactive”.
With `Nc1ccc(Cl)cc1` the outcome was “inactive”.
With `CC1=C(C(=O)Nc2ccccc2)S(=O)(=O)CCO1` the outcome was “inactive”.

Target: Transcriptional activator Myb (Homo sapiens) (UniProt P10242)
Sequence (P10242 whole entry, looked up): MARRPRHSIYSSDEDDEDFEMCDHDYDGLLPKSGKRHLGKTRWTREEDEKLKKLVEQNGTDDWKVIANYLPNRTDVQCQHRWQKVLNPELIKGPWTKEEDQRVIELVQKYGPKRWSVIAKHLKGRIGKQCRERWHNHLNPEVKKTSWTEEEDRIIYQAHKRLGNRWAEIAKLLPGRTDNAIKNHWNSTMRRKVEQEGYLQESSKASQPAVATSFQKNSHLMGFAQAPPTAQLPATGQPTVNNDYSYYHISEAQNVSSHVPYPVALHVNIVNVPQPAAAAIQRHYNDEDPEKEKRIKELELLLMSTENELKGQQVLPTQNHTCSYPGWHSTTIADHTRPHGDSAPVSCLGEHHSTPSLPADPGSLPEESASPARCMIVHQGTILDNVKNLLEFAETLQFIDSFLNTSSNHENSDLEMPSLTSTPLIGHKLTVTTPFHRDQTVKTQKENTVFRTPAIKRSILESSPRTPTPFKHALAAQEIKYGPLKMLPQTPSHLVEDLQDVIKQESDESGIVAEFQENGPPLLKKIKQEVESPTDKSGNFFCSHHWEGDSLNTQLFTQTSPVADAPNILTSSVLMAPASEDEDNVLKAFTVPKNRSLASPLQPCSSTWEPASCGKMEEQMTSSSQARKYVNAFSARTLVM
Test: ATG_Myb_CIS: Attagene CIS-FACTORIAL HepG2 Assay for human Myeloblastosis (Myb) Proto-Oncogene Transcription Factor (AID 2282986; active = hit-call score of the fitted dose curve at least 0.9, where 1 is the maximum; inactive = score below 0.9)
Details: HepG2 Attagene CIS-FACTORIAL Myb reporter transcription; actives raise or lower the signal
Procedure, shortened: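 HepG2, transient MRTU transfection (cis-element promoters, endogenous TF activity), 24 h compound exposure. Readout: reporter mRNA via RT-PCR, 6-FAM labeling, HpaI digest, capillary electrophoresis. Gain/loss fit vs DMSO.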
In the case of `N#Cc1c(-c2ccc(Cl)cc2)[nH]c(C(F)(F)F)c1Br`, the outcome is reported as “inactive”.
With `Cc1ccc2c(c1N)C(=O)c1ccccc1C2=O` the outcome was “inactive”.
For `OCC(F)(F)OC(F)(F)C(F)(F)OC(F)(F)C(F)(F)OC(F)(F)F`, the outcome was “inactive”.
In the case of `CCN(CC)c1ccccc1`, the outcome is reported as “inactive”.
With `Cc1cccc(N)c1` the outcome was “inactive”.
With `CCC1(c2ccccc2)C(=O)N=C(O)NC1=O` (configuration not stated) the outcome was “inactive”.
For `O=C(O)CF`, the outcome was “inactive”.
In the case of `O=[N+]([O-])c1ccccc1`, the outcome is reported as “inactive”.
For `CC(C)(C)c1ccc(O)cc1`, the outcome was “inactive”.
With `CC(C)CBr` the outcome was “inactive”.
For `CCCCC(CC)COC(=O)c1c(Br)c(Br)c(Br)c(Br)c1C(=O)OCC(CC)CCCC` (configuration not stated), the outcome was “inactive”.
With `C=CC(=O)OCC(F)(F)C(F)F` the outcome was “inactive”.
For `O=[N+]([O-])c1ccc(Cl)c(Cl)c1`, the outcome was “inactive”.
In the case of `O=[N+]([O-])c1cc(Cl)ccc1Cl`, the outcome is reported as “inactive”.
In the case of `O=S(=O)(c1ccc(O)cc1)c1ccc(O)cc1`, the outcome is reported as “inactive”.
For `CCOC(=O)c1ccccc1N`, the outcome was “inactive”.
In the case of `O=C(O)C(Cl)Cl`, the outcome is reported as “inactive”.
In the case of `Cc1ccc(N)cc1N`, the outcome is reported as “inactive”.
For `OCC(F)(F)OC(F)(F)C(F)(F)OC(F)(F)CO`, the outcome was “inactive”.
For `Nc1ccc(Cl)cc1`, the outcome was “inactive”.
With `c1cc2c3c(cccc3c1)CC2` the outcome was “inactive”.
In the case of `OCC1CO1` (configuration not stated), the outcome is reported as “inactive”.
For `Cn1[nH]nnc1=S`, the outcome was “inactive”.
For `O=C(O)C1C(C(=O)O)C2(Cl)C(Cl)=C(Cl)C1(Cl)C2(Cl)Cl` (configuration not stated), the outcome was “inactive”.
With `CC(O)C#N` (configuration not stated) the outcome was “inactive”.
With `Oc1ccc(I)cc1` the outcome was “inactive”.
For `CCNc1nc(Cl)nc(NC(C)(C)C)n1`, the outcome was “inactive”.
With `CCOC(=O)c1ccccc1C(=O)OCC` the outcome was “inactive”.
For `Cc1ccc([N+](=O)[O-])cc1C`, the outcome was “inactive”.
With `Cc1ccc(O)cc1C` the outcome was “inactive”.
In the case of `c1ccc2c(c1)Nc1ccccc1S2`, the outcome is reported as “inactive”.
In the case of `Cc1ccc(C(=O)Cl)cc1`, the outcome is reported as “inactive”.
With `COP(=O)(O)OC` the outcome was “inactive”.
With `CC(Cl)CN(C)C` (configuration not stated) the outcome was “inactive”.
In the case of `CCOS(=O)(=O)OCC`, the outcome is reported as “inactive”.
With `CC1=C(C(=O)Nc2ccccc2)S(=O)(=O)CCO1` the outcome was “inactive”.
For `O=P1(N(CCCl)CCCl)NCCCO1` (configuration not stated), the outcome was “inactive”.
In the case of `Cc1c([N+](=O)[O-])cc2c(c1[N+](=O)[O-])C(C)(C)CC2(C)C`, the outcome is reported as “inactive”.
For `Cc1cc(C)c(C(=O)P(=O)(c2ccccc2)c2ccccc2)c(C)c1`, the AC50 was 62.4 µM (active).
